Each structure is given as a SMILES string. Records with an inconclusive call do not appear. Unmarked numbers belong to inactive results. Active and inactive are the calls of the source. Calls come from the whole dose curve.
% is set by controls: 0 for no effect and ±100 for the full control effect.

Sequence of Vitamin D3 receptor (Homo sapiens) (P11473 whole entry, looked up): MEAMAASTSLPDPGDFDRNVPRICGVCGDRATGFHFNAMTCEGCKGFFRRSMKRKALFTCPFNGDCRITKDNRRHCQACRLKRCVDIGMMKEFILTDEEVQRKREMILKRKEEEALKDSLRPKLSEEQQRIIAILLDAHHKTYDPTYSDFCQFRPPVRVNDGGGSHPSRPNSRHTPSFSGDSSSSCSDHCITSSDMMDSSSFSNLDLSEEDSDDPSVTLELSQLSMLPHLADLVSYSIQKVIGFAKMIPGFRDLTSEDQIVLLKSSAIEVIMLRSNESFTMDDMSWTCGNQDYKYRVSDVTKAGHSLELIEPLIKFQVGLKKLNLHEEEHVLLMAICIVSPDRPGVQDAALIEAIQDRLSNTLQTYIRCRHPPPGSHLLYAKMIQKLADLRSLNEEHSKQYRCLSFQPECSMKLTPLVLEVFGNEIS

The test deals with Vitamin D3 receptor (Homo sapiens) (UniProt P11473). Nature of the test: qHTS assay to identify small molecule agonists of the vitamin D receptor (VDR) signaling pathway (AID 743222). The conditions noted are these: HEK293T VDR-UAS-bla, beta-lactamase FRET ratio, 16 h; series mostly up to 63.5 µM; activation: at the top concentration. An excerpt:
National Center for Advancing Translational Sciences [NCATS]
NIH Chemical Genomics Center [NCGC]
U.S. Environmental Protection Agency [EPA]
National Institutes of Environmental Health Sciences [NIEHS]
National Toxicology Program [NTP]
U.S. Food and Drug Administration [FDA]
The vitamin D receptor (VDR), a member of nuclear hormone receptor superfamily, plays a critical role in calcium homeostasis and bone metabolism. It is also involved in cell differentiation and growth, and thrombogenicity.
Tox21 Assay Protocol Summary:
VDR-bla cells were dispensed at 2,000 cells/6 uL/well into black wall/clear-bottom 1536-well plates using a Multidrop Combi (Thermo Fisher Scientific, Waltham, MA) dispenser. After the assay plates were incubated at a 37C and 5% CO2 for 4 h, 23 nL of compounds dissolved in DMSO, positive controls or DMSO only was transferred to the assay plate by a Pintool station (Kalypsys, San Diego, CA). The plates were incubated at 37C and 5% CO2 for 16 h. After 1 uL of LiveBLAzerTM B/G FRET substrate was added using a Bioraptr Flying Reagent Dispenser (FRD) workstation (Beckman Coulter, Indianapolis, IN, USA), the plates were incubated at room temperature for 2 h, and fluorescence intensity was measured by an Envision plate reader (PerkinElmer, Shelton, CT).
(In general: qHTS replaces the single test concentration by a dilution series.)
For `CC(C)OCC1CO1` (stereo not given), the “activation” value was -13.1%. Same read-out and setting: to `C=CC(C)(O)CCCC(C)CCCC(C)CCCC(C)C` (stereo not given) belongs 8.8%. On the same count and under the same terms, the result for `CC(=O)[C@H]1CC[C@H]2[C@@H]3C[C@H](C)C4=CC(=O)CC[C@]4(C)[C@H]3[C@@H](O)C[C@]12C` reads -13.9%; that for `CC1CN(c2cc3c(cc2F)c(=O)c(C(=O)O)cn3-c2ccc(F)cc2F)CCN1` (stereo not given), 5.04% [at 6.01 µM]. Take `CCCOC(=O)c1ccc(N)cc1`: the “activation” value was -3.52%. Still for that read-out and setting: the result for `CCOC(=O)/C=C/C(=O)O` reads 3.31%; that for `CCCC1C(CC)=CC(CC)=CN1c1ccccc1` (stereo not given), -13.5%. Still for that read-out and setting: the result for `CO[Si](C)(OC)OC` reads -1.44%.

Consider `Cc1cc(O)c(C(C)C)cc1Cl`, for which the result was inactive. For `c1ccc(COCc2ccccc2)cc1`, the “activation” value was 7.59% [at 81.1 µM]. Still for that read-out and setting: the result for `Nc1ccc(S(=O)(=O)O)cc1` reads -11.4% [at 81.1 µM]. Still for that read-out and setting: to `CCCCCC=CCC=CCCCCCCCC(=O)OCC` belongs -19.8%; to `Cc1ccc(Nc2nccc(N(C)c3ccc4c(C)n(C)nc4c3)n2)cc1S(N)(=O)=O`, 6.66%; to `C[N+]1(C)CCC(=C(c2ccccc2)c2ccccc2)CC1`, 2.86%.

As for `C/C(=N/NC(=O)c1ccncc1)C(=O)O`, the “activation” value was 2.03%. Still for that read-out and setting: to `Cn1c(=O)c2c(ncn2CC(=O)O)n(C)c1=O` belongs 11.4%; to `CC(=O)Oc1ccc2c(c1)CC[C@@H]1[C@@H]2CC[C@]2(C)[C@@H](O)CC[C@@H]12`, -3.17%; to `COc1ccccc1N=Nc1c(S(=O)(=O)O)cc2cc(S(=O)(=O)O)cc(NC(C)=O)c2c1O`, 4.58%. Still for that read-out and setting: to `OCC1CC=CCC1` (stereo not given) belongs -1.81%.

For `CC1=C(/C=C/C(C)=C\C=C\C(C)=C\C(=O)O)C(C)(C)CCC1`, the “activation” value is -1.26%. On the same count and under the same terms, the result for `OCCSc1ccccc1` reads -0.867%. Consider `CC(C)=CC=O`, for which the “activation” value was 0.075% [at 81.1 µM]. In the case of `CN1CCCN=C1/C=C/c1cccs1`, the “activation” value is 8.98%.

Take `CCCCCCOC(=O)CCCCCCCC(=O)OCCCCCC`: the “activation” value is -2.9%. Take `Cc1cc(S(=O)(=O)O)ccc1N=Nc1c(O)ccc2ccccc12`: the “activation” value is -1.92%.

For `C[N+](C)(C)CCOC(N)=O`, the “activation” value is -0.956%. With `CCOC(=O)c1ccccc1OC`, the “activation” value is -11.5%.

As for `O=S1OCCO1`, the “activation” value was 6.35% [at 81.1 µM]. In the case of `C=CC(=O)NCOCC(C)C`, the “activation” value was -1.56%. The same measure, in the same setting: the result for `CCC(C(=O)OCCN(CC)CC)c1ccccc1` (stereo not given) reads 9.02%; that for `NC(=O)Nc1ccc(Cl)c(Cl)c1`, -1.1%. `CC(C)CCCCCCOC(=O)CCCCC(=O)OCCCCCCC(C)C`: the “activation” value is -0.0576%. On to `COCCOC`, for which the “activation” value is 8.58%. The same measure, in the same setting: to `C=CC(C)(C)CC(=O)OC` belongs 2.93% [at 81.1 µM]; to `CCC(C(=O)OCCOCCN(CC)CC)c1ccccc1` (stereo not given), 0.265%. Consider `CCCCCCCCCOC(C)=O`, for which the “activation” value is -7.76%. Regarding `CCC(C)=O`, the “activation” value is -3.15%. Still for that read-out and setting: to `CCCCC(CC)COC(=O)COc1ccc(Cl)cc1C` (stereo not given) belongs 1.59%; to `O=C(O)c1c(O)c(-c2ccccc2)nc2ccccc12`, 2.26%. The same measure, in the same setting: to `O=C1OCCN1/N=C/c1ccc([N+](=O)[O-])o1` belongs -5.54%.

The record behind these values is PubChem BioAssay (Tox21).
